Compounds with a hit are over-represented: about 27% of the library has one in this group of screens.
CYP2C19 inh: blockers of cytochrome P450 2C19 activity – biochemical, luminescence, ADME assay, primary screen; CYP2C19 Supersomes, luciferin-H EGE luminescence, 30 min; P33261; inhibition, % at 5 µM; AID 778, 2007; 96,000 compounds, 21% hits;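 active = CYP2C19 inhibition above a set limit at 5 µM in the primary screen, cut at about 50% in these data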;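 also: plate controls were negative control wells for no effect and 2.5 mM tranylcypromine positive control for full effect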
sEH act: soluble epoxide hydrolase activators, primary screen, biochemical, human sEH | Bifunctional epoxide hydrolase 2 (Homo sapiens), P34913 | purified human sEH enzymatic activity, activator screen | activation, % at 2 µM | 91,000 compounds, 0.04% hits | AID 717, 2007; in the data active = activation above about 37%
CYP2C19 act: human CYP2C19 activators, primary screen, biochemical, luminescence. activation factor at 5 µM. recombinant CYP2C19, luciferin-H EGE luminescence; active compounds read high; 0 = fully inhibited enzyme, 1 = untreated enzyme. Cytochrome P450 2C19 (Homo sapiens), P33261. 96,000 tested, under 10 active;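 active = activation factor of at least 2 at 5 µM in the primary screen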;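 also: 0 = wells with 2.5 mM tranylcypromine and 1 = vehicle-only wells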
sEH inh: soluble epoxide hydrolase inhibitors, primary screen, biochemical, human sEH; Bifunctional epoxide hydrolase 2 (Homo sapiens), P34913; recombinant human sEH enzymatic activity assay; inhibition, % at 2 µM; AID 707, 2007; 91,000 compounds, 0.34% hits; in the data active = inhibition above about 80%
CYP2C9 inh: blockers of cytochrome P450 2C9 activity – biochemical, luminescence, ADME assay, primary screen. inhibition, % at 5 µM. P11712. AID 777, 2007. CYP2C9 Supersomes, luciferin-H conversion. 96,000 compounds, 20% hits;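 active = blocking of liver enzyme CYP2C9 beyond about 50% at 5 µM, limit read from the data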
Target sequence (P11712 whole entry, looked up): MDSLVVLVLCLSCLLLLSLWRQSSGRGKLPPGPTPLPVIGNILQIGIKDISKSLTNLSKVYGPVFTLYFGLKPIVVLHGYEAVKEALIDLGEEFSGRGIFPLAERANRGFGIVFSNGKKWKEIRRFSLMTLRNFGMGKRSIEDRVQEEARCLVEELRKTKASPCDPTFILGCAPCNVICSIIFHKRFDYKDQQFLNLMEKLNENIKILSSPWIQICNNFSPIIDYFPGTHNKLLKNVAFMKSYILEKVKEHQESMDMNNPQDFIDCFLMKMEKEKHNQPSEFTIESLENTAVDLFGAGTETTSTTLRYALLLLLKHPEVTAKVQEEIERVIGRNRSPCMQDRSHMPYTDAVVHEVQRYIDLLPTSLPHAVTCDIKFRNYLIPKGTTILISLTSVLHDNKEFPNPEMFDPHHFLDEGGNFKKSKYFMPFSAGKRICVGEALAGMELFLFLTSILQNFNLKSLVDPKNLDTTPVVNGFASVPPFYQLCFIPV
CYP2C9 act: human CYP2C9 activators, primary screen, biochemical, luminescence; Cytochrome P450 2C9 (Homo sapiens), P11712; recombinant CYP2C9, luciferin-H conversion; active compounds read high; factor 1 = untreated enzyme, 0 = blocked; AID 1024, 2008; activation factor at 5 µM; 96,000 compounds, 1.4% hits;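 active = activation factor of 2 or more for CYP2C9 at a 5 µM dose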;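 also: 0 = sulfaphenazole-blocked wells and 1 = vehicle-only wells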
Numbers without * were called inactive; / = no result shown.

SMILES	CYP2C19 inh	sEH act	CYP2C19 act	sEH inh	CYP2C9 inh	CYP2C9 act
O=C(NCc1cccnc1)c1cccc2c1C(=O)N(Cc1cccnc1)C2	76*	11	0.2	-11	46	0.5
COc1ccc2c(c1)C(C)CC(C)(C)N2C(=O)CSc1nc2ccccc2s1 (stereo not given)	71*	/	0.3	/	54*	0.5
CCC(c1nnnn1CC1CCCO1)N(CCN1CCOCC1)Cc1cc2cc(C)ccc2[nH]c1=O (stereo not given)	-14	10	1.1	-10	-12	1.1
Cc1coc2cc3oc(=O)c4c(c3cc12)CCC4	-3	/	1	/	13	0.9
O=C(c1ccc(Cl)c(S(=O)(=O)N2CCOCC2)c1)N1CCN(Cc2ccccc2)CC1	/	-7	/	12	/	/
O=C(CN1C(=O)c2ccccc2S1(=O)=O)NCCSc1ccccc1	79*	-17	0.2	17	64*	0.4
CCc1ccc(NC(=O)N(C2CCCCC2)C(C)c2cccnc2)cc1 (stereo not given)	17	-28	0.8	28	16	0.8
O=S(=O)(c1ccccc1)N1CCCC1c1nc2ccccc2s1 (stereo not given)	19	-11	0.8	13	21	0.8
COc1ccc(-n2c(SCC(=O)NCC3CCCO3)nc3ccccc32)cc1 (stereo not given)	93*	-2	0.1	0	90*	0.1
COc1ccc(/C=N/NC(=O)c2ccc3ccccc3c2)cc1OS(=O)(=O)c1ccc(NC(C)=O)cc1	78*	-33	0.2	33	87*	0.1
COc1ccc(-c2nc(C#N)c(NCCc3ccccc3)o2)cc1OC	80*	4	0.2	-4	93*	0.1
CCOc1cc(S(=O)(=O)NC2CCCCC2)ccc1F	80*	17	0.2	-17	60*	0.4
CCC(=O)NC1=C(NC(C)c2ccccc2)C(=O)c2ccccc2C1=O (stereo not given)	30	10	0.7	-11	52*	0.5
Cc1cc2ncn(C(=O)N3CCCC3)c2cc1C	/	-4	/	6	/	/
COc1ccc(CCNC(=O)CSc2nc3ccccc3o2)cc1OC	80*	4	0.2	-4	88*	0.1
CC(C)(C)SCCNC(=O)CN1C(=O)c2ccccc2S1(=O)=O	4	-10	1	9	14	0.9
COc1ccc(C(=O)N2CCN(c3nnnn3-c3ccccc3)CC2)cc1OC	0	-1	1	0	2	1
c1ccc(-n2c(SCc3nc(-c4cccs4)no3)nnc2-c2ccco2)cc1	43	/	0.6	/	92*	0.1
CCc1c(C)[nH]c2c(C)cccc2c1=O	0	2	1	-2	3	1
Cc1c(C(=O)N(C)C)sc(NC(=O)c2cccc([N+](=O)[O-])c2)c1C#N	-23	-2	1.2	4	-11	1.1
Cc1cc(=O)[nH]c(SCCOc2ccc(OC(C)C)cc2)n1	66*	7	0.3	-3	75*	0.3
CCS(=O)(=O)c1nc(NC(C)=O)n[nH]1	-8	1	1.1	-2	-9	1.1
COc1ccc(C(C)=O)cc1COC(=O)c1ccc(OCc2c(C)noc2C)cc1	88*	1	0.1	0	76*	0.2
CCOc1ccc(CN(C)CC(=O)c2c(N)n(Cc3ccccc3)c(=O)n(CC)c2=O)cc1OC	-16	10	1.2	-12	-31	1.3
CC1(C)Cc2ccccc2-c2nc3ccccc3c(=O)n21	18	14	0.8	-13	34	0.7
CN(C)CCCOC(=O)C1c2ccccc2Oc2ccccc21	74*	24	0.3	-24	-23	1.2
CCn1c(SCC(=O)Nc2ccccc2N2CCOCC2)nnc1-c1ccccc1O	17	-6	0.8	10	49	0.5
O=C(CCNS(=O)(=O)c1cccs1)N1CCc2ccccc2C1	59*	3	0.4	-5	3	1
CCCCNC(=O)C(CC)Sc1nc2sc(C(=O)OC)c(C)c2c(=O)n1N (stereo not given)	/	-8	/	5	/	/
